CYP2C19 inhib: inhibitors of human CYP2C19; P33261; CYP2C19 Supersomes, luciferin-H EGE luminescence, 30 min; inhibition, % at 5 µM; 96,000 compounds, 21% hits; AID 778;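 active = CYP2C19 inhibition above a set limit at 5 µM in the primary screen, cut at about 50% in these data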
CYP2C9 act: increases human cytochrome P450 2C9 activity. P11712. recombinant CYP2C9, luciferin-H conversion, luminescence; stronger effect = higher value; factor 1 = untreated enzyme, 0 = blocked. activation factor at 5 µM. 96,000 compounds, 1.4% hits;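 active = activation factor of 2 or more for CYP2C9 at a 5 µM dose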
Target sequence (P11712 whole entry, looked up): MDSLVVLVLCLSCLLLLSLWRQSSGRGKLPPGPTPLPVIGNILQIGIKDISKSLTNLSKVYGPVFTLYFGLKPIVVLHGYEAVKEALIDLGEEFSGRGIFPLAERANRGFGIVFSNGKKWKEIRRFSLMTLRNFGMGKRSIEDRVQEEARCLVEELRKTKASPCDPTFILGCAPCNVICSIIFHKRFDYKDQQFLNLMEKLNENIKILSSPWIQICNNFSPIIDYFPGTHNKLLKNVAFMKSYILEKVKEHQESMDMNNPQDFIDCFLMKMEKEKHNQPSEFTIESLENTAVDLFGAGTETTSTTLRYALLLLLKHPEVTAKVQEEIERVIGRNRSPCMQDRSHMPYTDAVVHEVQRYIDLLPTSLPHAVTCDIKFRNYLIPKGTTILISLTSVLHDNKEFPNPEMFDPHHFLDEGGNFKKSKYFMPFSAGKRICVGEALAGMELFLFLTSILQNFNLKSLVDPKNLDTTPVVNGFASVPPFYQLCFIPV
CYP2C9 inhib: blocks human cytochrome P450 2C9; P11712; CYP2C9 Supersomes, luciferin-H conversion, luminescence; inhibition, % at 5 µM; 96,000 compounds, 20% hits;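 active = blocking of liver enzyme CYP2C9 beyond about 50% at 5 µM, limit read from the data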
CYP2C19 activ: cytochrome P450 2C19 (human) activation | P33261 | recombinant CYP2C19, luciferin-H EGE luminescence; stronger effect = higher value; 0 = fully inhibited enzyme, 1 = untreated enzyme | activation factor at 5 µM | 96,000 tested, under 10 active;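 active = activation factor of at least 2 at 5 µM in the primary screen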
Cav3 T inh: blocks human Cav3.2 T-type calcium channel; Cav3.2-expressing cells, Fluo-4 calcium fluorescence FDSS; stronger effect = lower value; B-score at 10 µM; 100,000 compounds, 4% hits;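 active = single-dose well whose peak fluorescence ratio is a statistical outlier from its plate by either plate-standardised score or position-corrected B-score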
Hits are given with their value; 0 = inactive; - = not tested or not shown. In the library only some 27% were active in any assay of this set; here they are far more common.

SMILES | CYP2C19 inhib | CYP2C9 act | CYP2C9 inhib | CYP2C19 activ | Cav3 T inh
CC1=CC(C)(C)N(C(=O)CSc2nnc(N)s2)c2cc(C)c(C)cc21 | 77 | 0 | 70 | 0 | 0
Cc1c(C(=O)NCc2cccnc2)oc2ccc(S(=O)(=O)N3CCC4(CC3)OCCO4)cc12 | 0 | 0 | 0 | 0 | 0
CO/N=C/NC(=O)N1OC[C@@H]2COc3ccc4ccccc4c3[C@@H]21 | 57.3 | 0 | 0 | 0 | 0
CN1CCc2c(sc3c2c(=O)n(-c2ccccc2)c2n[nH]c(=S)n32)C1 | 0 | 0 | 0 | 0 | 0
COc1ccc(-c2cc(C(F)F)n3ncc(C(=O)N4CCSCC4)c3n2)cc1 | 0 | 0 | 76 | 0 | 0
CC(C)(Oc1ccc(Cl)cc1)C(=O)Nc1ncccn1 | 0 | 0 | 0 | 0 | 0
CC(=O)Nc1cc(NC(C)=O)c2nc(N)sc2c1 | 0 | 0 | 0 | 0 | 0
CCCN(CCO)Cc1cccc(Br)c1 | 0 | 0 | 0 | 0 | 0
Cc1cnc(NC(=O)c2ccc(-c3nc4ccccc4s3)o2)s1 | 75.4 | 0 | 56.3 | 0 | 0
CO/N=C(/CS(=O)Cc1ccccc1Cl)c1ccc(Cl)cc1Cl (stereo not drawn) | 83 | 0 | 0 | 0 | 0
CCc1cc(-c2n[nH]c(=S)n2Cc2ccccc2)cs1 | 51 | 0 | 0 | 0 | -
Cc1ccnc(NC(=O)c2cccc(NS(=O)(=O)c3ccccc3C)c2)c1 | 52 | 0 | 0 | 0 | 0
COC(=O)CCCCCNc1ccc(C(=O)OC)cc1N | 83.9 | 0 | 0 | 0 | 0
COc1ccc(OC)c(C2C(C(=O)Nc3nc4ccccc4s3)=C(C)NC3=C2C(=O)CCC3)c1 (stereo not drawn) | 63.9 | 0 | 74.1 | 0 | -7.49
CCOc1ccc(NC(=O)CSc2n[nH]c(=O)n2-c2ccccc2)cc1 | 0 | 0 | 0 | 0 | 0
CCOC(=O)CC1C(=O)NCCN1C(=O)Nc1ccccc1 (stereo not drawn) | 0 | 0 | 0 | 0 | 0
O=C(NCCc1ccccc1)C(=O)c1c(-c2ccccc2)[nH]c2ccccc12 | - | - | - | - | 0
CC(NS(=O)(=O)c1ccc(F)cc1)C(=O)NCc1ccncc1 (stereo not drawn) | 94 | 0 | 65 | 0 | 0
CC(=O)N1N=C(c2ccc(Cl)cc2)OC1c1ccc(C(C)C)cc1 (stereo not drawn) | 54.7 | 0 | 0 | 0 | 0
CCOC(=O)c1c(NC(=O)CSc2nnc(-c3ccco3)o2)sc(C(C)=O)c1C | 0 | 0 | 69.7 | 0 | -
O=P(c1ccccc1)(c1ccccc1)C(c1ccco1)N1CCOCC1 (stereo not drawn) | 0 | 0 | 0 | 0 | 0
O=C(NCc1ccccc1)C(c1ccncc1)N(C(=O)c1csnn1)C1CC1 (stereo not drawn) | 0 | 0 | 0 | 0 | 0
CC(Oc1c(Cl)cccc1Cl)C1=NCCN1 (stereo not drawn) | - | - | - | - | 0
Cc1ccc(S(=O)(=O)c2nc(C)c3c(n2)CCC3)cc1 | 0 | 2.2 | 0 | 0 | 0
CCC(=O)N(Cc1cc(=O)[nH]c2ccccc12)C1CCCCC1 | 0 | 0 | 0 | 0 | 0
SMILES | CYP2C19 inhib | CYP2C9 act | CYP2C9 inhib | CYP2C19 activ | Cav3 T inh
c1ccc(N2CCN(c3nc(NCc4ccco4)c4ccccc4n3)CC2)cc1 | 96.0 | 0 | 90.9 | 0 | 0
O=C(CSc1nc2ccccc2[nH]1)NCCCn1ccnc1 | 92 | 0 | 95 | 0 | 0
CCOc1ccc(-c2nc(CSCC(=O)NC3CCCc4ccccc43)c(C)o2)cc1 (stereo not drawn) | 65.2 | 0 | 0 | 0 | -6.31
C=CCN(CC=C)C(=O)C1CC(=O)N(c2ccc(Br)cc2)C1 (stereo not drawn) | 63 | 0 | 0 | 0 | 0
O=C(Nc1ccccc1)N1CCc2ccccc2C1 | - | - | - | - | 0
COc1cccc(-c2csc3nc[nH]c(=O)c23)c1 | 59 | 0 | 0 | 0 | 0
CC(C)C(OC(=O)c1cc2sccc2n1C)C(=O)NCC1CCCO1 (stereo not drawn) | 56 | 0 | 0 | 0 | 0
Cc1[nH]c2ccccc2c1CN1CCc2ccccc2C1 | 0 | 0 | 0 | 0 | 0
CC(=O)c1c(C)[nH]c(C(=O)Nc2cccnc2)c1C | 0 | 0 | 52 | 0 | 0
CCSc1nnc(NC(=O)CSc2nccn2-c2cccc(C)c2)s1 | 0 | 0 | 63 | 0 | 0
O=C(CCCCCC(=O)N(CCO)CCO)N(CCO)CCO | 0 | 0 | 0 | 0 | 0
OCCN1CCN(C(=S)c2ccc(Cl)c(Cl)c2)CC1 | 0 | 0 | 0 | 0 | 0
COC(=O)C1=CNC=C(C(=O)OC)C1c1ccc(Cl)cc1 | 75 | 0 | 75 | 0 | 0
CCOC(=O)CNC(=O)CSc1nc2ncc(Br)cc2[nH]1 | 0 | 0 | 64.4 | 0 | 0
Cc1sc2ncn(CC(=O)OCC(=O)NC(C)(C)C)c(=O)c2c1C | 0 | 0 | 0 | 0 | 0
CCc1c(C#N)c(SCCC(=O)Nc2cccc(OC)c2)nc2c1C(=O)CC(C)(C)C2 | 98 | 0 | 98 | 0 | 0
Cc1ccc(NC(=O)C2=C(O)c3ccccc3N(C)S2(=O)=O)cc1 | 0 | 0 | 73 | 0 | 0
CCn1ncc(/C=N/NC(=O)c2ccc3c(c2)OCO3)c1C | 0 | 0 | 0 | 0 | 0
CCS(=O)(=O)N1CCN(Cc2ccccc2OC)CC1 | 89.3 | 0 | 0 | 0 | 0
COc1cccc(Cn2c(NCc3cccnc3)nc3c2c(=O)n(C)c(=O)n3C)c1 | 0 | 0 | 0 | 0 | 0
COc1cc(O)c(C(CC(=O)N2CCCCC2)c2ccc(N(C)C)cc2)c(OC)c1 (stereo not drawn) | - | - | - | - | 0
COCc1cc(Sc2ccc(Br)cc2)nc(-c2ccccc2)n1 | 0 | 0 | 0 | 0 | 0
CC(/C=N\NC(=O)c1cccnc1)c1ccccc1 (stereo not drawn) | - | - | - | - | 0
O=C(O)CCSc1nc2ccccc2n1CCOc1ccccc1 | 0 | 0 | 0 | 0 | 0
COC(=O)c1ccccc1NC(=O)c1cc(-c2ccc(C)cc2)on1 | 0 | 0 | 0 | 0 | 0
SMILES | CYP2C19 inhib | CYP2C9 act | CYP2C9 inhib | CYP2C19 activ | Cav3 T inh
O=C(Nc1ccc(Cl)cc1)c1ccncc1 | 89.5 | 0 | 0 | 0 | 0
Cc1ccc(C(=O)NCc2ccco2)cc1S(=O)(=O)N1CCOCC1 | 0 | 0 | 0 | 0 | 0
COc1ccccc1OCCNC(=O)c1cccs1 | 92 | 0 | 52 | 0 | 0
O=S(=O)(c1cc(F)cc(F)c1)N1CCN(c2ncccn2)CC1 | 72 | 0 | 0 | 0 | 0
O=C(NCc1ccco1)/C(=C/c1cccnc1)NC(=O)c1ccco1 | 0 | 0 | 0 | 0 | 0
CC(C)C(NC(=O)CSc1ccc(Cl)cc1)C(C)C | 100 | 0 | 66 | 0 | 0
CCO[C@@H]1OC(C(=O)NC2CC2)=C[C@H](c2csc3ccccc23)[C@H]1CCCO | - | - | - | - | 0
C=CCN(CC=C)S(=O)(=O)c1ccc(NC(=O)COc2ccccc2OC)cc1 | - | - | - | - | 0
COc1ccc(Oc2cc(C(F)(F)F)cnc2C(N)=O)cc1 | 67 | 0 | 0 | 0 | -
CCN(CC)C(=O)Cn1cnc([N+](=O)[O-])n1 | 0 | 0 | 0 | 0 | 0
COc1ccccc1C(=O)Nc1cc2ccccc2oc1=O | 0 | 0 | 0 | 0 | 0
COc1ccccc1CC(=O)Nc1ccc(-c2noc(COc3cccc(C)c3C)n2)cc1 | 0 | 0 | 63 | 0 | 0
CCc1ccc(C2=Nn3c(nnc3-c3cccs3)SC2)cc1 | 0 | 0 | 0 | 0 | 0
O=C(CSc1nccc(=O)[nH]1)Nc1ccc(F)c(Cl)c1 | 0 | 0 | 0 | 0 | 0
